Shown are actives, neighbours in structure and some others; about 18% of the full set was active somewhere.
PLK1 PBD inh – qHTS for Inhibitors of PLK1-PDB (polo-like kinase 1 - polo-box domain): Primary Screen. Plk1 PBD binding of FITC phosphopeptide, fluorescence polarization. Potency, µM, without a hit: max response, negative = inhibition, hits mostly inhibitors. Serine/threonine-protein kinase PLK1 (Homo sapiens), P53350. AID 720504, 2013. actives 2.8% (n = 360,000); note: series mostly up to about 57 µM; nearly all actives have a fitted effect of over 65% in size
Target sequence (P53350 whole entry, looked up, the tested form may be a part): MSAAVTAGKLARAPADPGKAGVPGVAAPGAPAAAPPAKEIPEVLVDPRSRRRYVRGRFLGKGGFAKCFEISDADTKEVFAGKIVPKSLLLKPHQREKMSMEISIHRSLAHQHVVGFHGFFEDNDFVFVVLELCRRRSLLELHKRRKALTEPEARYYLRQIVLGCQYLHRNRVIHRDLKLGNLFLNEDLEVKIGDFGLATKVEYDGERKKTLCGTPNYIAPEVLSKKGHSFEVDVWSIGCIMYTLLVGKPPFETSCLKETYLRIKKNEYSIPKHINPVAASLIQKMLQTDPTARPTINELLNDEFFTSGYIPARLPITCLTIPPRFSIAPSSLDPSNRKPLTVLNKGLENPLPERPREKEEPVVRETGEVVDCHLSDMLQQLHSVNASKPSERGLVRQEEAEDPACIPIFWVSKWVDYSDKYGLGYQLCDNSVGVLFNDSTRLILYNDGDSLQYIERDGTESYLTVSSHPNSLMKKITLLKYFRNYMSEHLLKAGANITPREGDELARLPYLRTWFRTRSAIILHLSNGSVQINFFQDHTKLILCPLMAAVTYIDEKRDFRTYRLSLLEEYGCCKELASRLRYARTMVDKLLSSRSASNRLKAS
TDP1 cell noCPT – qHTS for Inhibitors of human tyrosyl-DNA phosphodiesterase 1 (TDP1): qHTS in cells in absence of CPT; actives 15% (n = 420,000); Potency, µM (doses to about 46.2 µM), without a hit: at the highest dose activity change, negative = growth inhibition, usual class: inhibitors; DT40 Tdp1-/- hTDP1 cells, no CPT, ATP luminescence, 48 h; note: nearly all actives have a fitted effect of over 55% in size
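Luminescent ATP content (CellTiter-Glo) served as the growth readout. Knockout chicken DT40 cells expressing human TDP1 were exposed to compounds without camptothecin for a minimum 48 hr at 37 °C.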
GCN5L2 inh – qHTS Assay for Inhibitors of GCN5L2 | Histone acetyltransferase KAT2A (Homo sapiens), Q92830 | GCN5L2 HAT assay, ThioGlo1 CoA-SH fluorescence | Potency, µM (doses to about 58.9 µM), inactives show top-dose activity change, negative = inhibition, usual class: inhibitors | actives 0.21% (n = 390,000)
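Free CoA generated was detected with ThioGlo1 (50uM) fluorescence at Ex340nm/Em540nm, read immediately and after 20 min at room temperature. Enzyme, 20 nM in HEPES pH 7.5 buffer, saw compounds 15 min before adding 75uM H3(1-25) peptide and 70uM acetyl-CoA.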
TDP1 block – qHTS Assay for Inhibitors of Tyrosyl-DNA Phosphodiesterase (TDP1) | Tyrosyl-DNA phosphodiesterase 1 (Homo sapiens), Q9NUW8 | recombinant TDP1, AlphaScreen DNA substrate cleavage | Potency, µM (doses to about 130 µM), inactives show top-dose activity change, negative = inhibition, usual class: inhibitors | actives 0.28% (n = 350,000) | AID 485290, 2010; note: nearly all actives have a fitted effect of over 40% in size
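Here, a 5' biotin and 3' phosphotyrosine-FITC DNA oligonucleotide reports Tdp1 activity: intact substrate bridges AlphaScreen beads, while cleavage leaves a 3' phosphate and drops signal. All incubations at room temperature.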
TDP1 cell CPT – qHTS for Inhibitors of human tyrosyl-DNA phosphodiesterase 1 (TDP1): qHTS in cells in presence of CPT | chicken DT40 Tdp1-/-;hTDP1 cells + 20 nM CPT, ATP luminescence, 48 h | Potency, µM (highest dose often 46.2 µM), inactives show top-dose activity change, negative = growth inhibition, most hits filed as inhibitors | actives 12% (n = 420,000); note: nearly all actives have a fitted effect of over 55% in size
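Chicken DT40 Tdp1-/- cells complemented with human TDP1, 400 cells/well, exposed to compounds plus 20 nM camptothecin for at least 48 h at 37 C; viability read as ATP content by CellTiter-Glo luminescence.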
VDR inh – Inhibitors of the vitamin D receptor (VDR): qHTS; Vitamin D3 receptor (Homo sapiens), P11473; VDR-SRC2-3 peptide fluorescence polarization, 2 h; Potency, µM, for inactives: max response, negative = inhibition, hits mostly inhibitors; actives 0.93% (n = 400,000)
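FP read-out; VDR + SRC2-3 coactivator peptide; 23 nl compound by pintool; 2 h RT incubation; reagents held at 4 deg C, protected from light.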
Active calls of the source: *; [ ] = dose if it differs, or a comment. Calls come from the whole dose curve; as a rule, active = well fitted curve in the direction sought with a large enough effect; inconclusive = small, poorly fitted or top-dose-only effect, or another doubt; inactive = no such curve, though single readings can be large; an effect the other way counts as inactive or inconclusive. % is set by controls: 0 for no effect and ±100 for the full control effect; potency is the fitted concentration of half-maximal effect.

Results for CCCCCCCCCCCCCCCC(=O)OC[C@H](O)[C@H]1OC[C@@H](O)[C@@H]1O ?
GCN5L2 inh: -5.7%; VDR inh: 4.9%

Results for CCC(=O)N1CCc2cc(S(=O)(=O)NC(CC(C)C)C(=O)Nc3cc(C)ccc3OC)ccc21 (configuration not stated) ?
TDP1 cell noCPT: inconclusive; GCN5L2 inh: -6.1%; TDP1 block: 0.0%; TDP1 cell CPT: 18.4µM*; VDR inh: 13.4%

What do the screens show for `COc1ccc(Cn2c(CNS(=O)(=O)c3ccc(Cl)s3)nc3cccnc32)cc1`?
TDP1 cell noCPT: 16.4µM*; GCN5L2 inh: -16.2%; TDP1 block: 12.1%; TDP1 cell CPT: inconclusive; VDR inh: 6.9%

How did CCOC(=O)NNC(=O)c1[nH]c2ccc(Br)cc2c1-c1ccccc1 do in these assays?
PLK1 PBD inh: 2.8%; TDP1 cell noCPT: inconclusive; GCN5L2 inh: -5.0%; TDP1 cell CPT: inconclusive; VDR inh: -16.1%

How did N#Cc1ccc(-c2nc3ccc(Br)cn3c2Cc2cccc(F)c2)cc1 do in these assays?
PLK1 PBD inh: 0.4%; TDP1 cell noCPT: inconclusive; TDP1 cell CPT: inconclusive

Results for Cc1ccc(NC(=O)C2CCN(S(=O)(=O)c3ccc4c(c3)NC(=O)C(C)S4)CC2)c(Cl)c1 (configuration not stated) ?
PLK1 PBD inh: 9.3%; TDP1 cell noCPT: 20.6µM*; GCN5L2 inh: -10.0%; TDP1 block: 2.9%; TDP1 cell CPT: 13µM*; VDR inh: 11.6%

What do the screens show for `COCOCCn1cc(CN2CCS(=O)(=O)N(Cc3ccc(-c4ccncc4)cc3)C(CC(C)C)C2=O)nn1` (configuration not stated)?
PLK1 PBD inh: -13.5%; TDP1 cell noCPT: inconclusive; TDP1 cell CPT: 23.1µM*

What do the screens show for `CC(C)(C)c1ccc(OCCNC(=S)Nc2ccccc2)cc1`?
PLK1 PBD inh: -5.7%; TDP1 cell noCPT: 5.8µM*; GCN5L2 inh: -1.2%; TDP1 block: 0.0%; TDP1 cell CPT: 2.91µM*; VDR inh: 1.8%

Results for O=C(COc1ccccc1)NNC1=NS(=O)(=O)c2ccccc21 ?
PLK1 PBD inh: -7.4%; TDP1 cell noCPT: -4.0%; GCN5L2 inh: -5.0%; TDP1 block: -2.7%; TDP1 cell CPT: -1.8%; VDR inh: 1.2%

How did CCCCn1c(NCc2cc(Br)ccc2O)nc2ccccc21 do in these assays?
TDP1 cell noCPT: 14.6µM*; GCN5L2 inh: -8.2%; TDP1 block: -2.2%[12.3 µM]; TDP1 cell CPT: 14.6µM*; VDR inh: -4.1%

Results for CN(Cc1ccc(OC(F)F)cc1)C(=O)C1CCN(S(=O)(=O)c2ccc3c(c2)OCCO3)CC1 ?
PLK1 PBD inh: -8.5%; TDP1 cell noCPT: inconclusive; GCN5L2 inh: -3.5%; TDP1 block: 0.7%; TDP1 cell CPT: inconclusive; VDR inh: -15.2%

What do the screens show for `CCCCCc1c(-c2ccccc2)ncn1CCc1ccccc1OC`?
PLK1 PBD inh: -3.3%; TDP1 cell noCPT: 14.6µM*; TDP1 cell CPT: 23.1µM*

What do the screens show for `O=C(Cn1c(=S)[nH]c2ccccc2c1=O)NCCc1ccccc1`?
PLK1 PBD inh: -5.4%; TDP1 cell noCPT: -4.2%; GCN5L2 inh: 3.2%; TDP1 block: -1.2%; TDP1 cell CPT: 5.3%; VDR inh: -12.0%

Compound activity as filed in PubChem.
